Screens: PubChem, National Center for Advancing Translational Sciences (NCATS)
TbPYK inhibitor = qHTS of Trypanosoma Brucei Inhibitors | TbPYK enzyme, Kinase-Glo Plus ATP luminescence, 45 min | pyruvate kinase (Trypanosoma brucei), Q57TT1 | hit rate 0.12% among 410,000 | Potency, µM (doses to about 76.8 µM), without a hit: at the highest dose activity, negative = inhibition, hits mostly inhibitors; also: potency is read from the fitted curve at half-maximal effect; % is scaled to controls: 0 for no effect and ±100 for the full control effect; nearly all actives have a fitted effect of over 50% in size
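Assay buffer: 50 mM TEA pH 7.2, 100 mM KCl, 10 mM MgCl2, 0.05% BSA, 0.01% Tween-20. Pyruvate kinase from T. brucei plus substrate met compound, then ADP (130 uM final). Luminescence was read post 45 min RT.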
FBPA Giardia inh = qHTS Assay for Inhibitors of Fructose-1,6-bisphosphate Aldolase from Giardia Lamblia. A8B2U2. purified Giardia FBPA. Potency, µM (titrated, usually from 59.6 µM), without a hit: at the highest dose activity, negative = inhibition, most hits filed as inhibitors. hit rate 0.71% among 290,000. AID 2451, 2010; also: potency is read from the fitted curve at half-maximal effect; % is scaled to controls: 0 for no effect and ±100 for the full control effect; nearly all actives have a fitted effect of over 55% in size
Target sequence (A8B2U2 whole entry, looked up): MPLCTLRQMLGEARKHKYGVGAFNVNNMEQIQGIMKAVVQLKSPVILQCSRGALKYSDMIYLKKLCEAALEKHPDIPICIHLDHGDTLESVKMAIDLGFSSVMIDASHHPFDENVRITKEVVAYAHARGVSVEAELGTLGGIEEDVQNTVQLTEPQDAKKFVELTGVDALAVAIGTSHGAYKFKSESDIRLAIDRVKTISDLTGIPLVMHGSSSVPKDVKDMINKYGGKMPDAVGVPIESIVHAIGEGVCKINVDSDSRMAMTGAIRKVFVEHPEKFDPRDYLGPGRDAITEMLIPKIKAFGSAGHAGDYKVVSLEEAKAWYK
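Giardia FBPA (40 nM reagent) was preincubated 10 min at RT with compound (up to 57.5 uM final), then substrate plus GAPDH/TPI/NAD/arsenate coupling system with diaphorase/resazurin was added; resorufin fluorescence (525/598 nm) was read after 20 min.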
Cycloheximide cs = Cycloheximide Counterscreen for Small Molecule Inhibitors of Shiga Toxin. hit rate 12% among 300,000. max response, %. cell reporter, cycloheximide protein synthesis inhibition counterscreen; in the data active = max response mostly above about 13%, no sharp cut-off; inactive = mostly below about 14%; also: read at 38.3 µM for the half of the compounds with a filed dose; 0% is about no effect
Shiga toxin inh = A qHTS for Small Molecule Inhibitors of Shiga Toxin; AID 2315, 2010; inhibition, % at 38.7 µM; Vero cells, Shiga toxin protein synthesis inhibition reporter; hit rate 9.2% among 290,000; in the data active = inhibition mostly above about 28%, no sharp cut-off; inactive = mostly below about 43%; also: 0% is about no effect
Sm TGR block = qHTS Assay for the Inhibitors of Schistosoma Mansoni Peroxiredoxins. Schistosoma mansoni thioredoxin glutathione reductase (TGR), Q962Y6. purified TGR, DTNB reduction, TNB absorbance 405 nm. Potency, µM (series often up to 114 µM), inactives show at the highest dose activity change, negative = inhibition, usual class: inhibitors. hit rate 3% among 360,000; also: potency is read from the fitted curve at half-maximal effect; % is scaled to controls: 0 for no effect and ±100 for the full control effect; nearly all actives have a fitted effect of over 60% in size
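First, TGR (20 nM dispensed) and NADPH were mixed with compound. Second, a 15 min room-temperature incubation followed. Third, further NADPH and then DTNB were added to start the reaction. Finally, TNB absorbance was monitored kinetically.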
LmPK inhibitor = qHTS Assay for Inhibitors of Leishmania Mexicana Pyruvate Kinase (LmPK). Q27686. purified LmPK, Kinase-Glo ATP luminescence, 1 h. Potency, µM (series often up to 57.5 µM), for the others: top-dose activity change, negative = inhibition, most hits filed as inhibitors. hit rate 0.37% among 290,000. AID 1721, 2009; also: potency is read from the fitted curve at half-maximal effect; % is scaled to controls: 0 for no effect and ±100 for the full control effect
Target sequence (Q27686 whole entry, looked up): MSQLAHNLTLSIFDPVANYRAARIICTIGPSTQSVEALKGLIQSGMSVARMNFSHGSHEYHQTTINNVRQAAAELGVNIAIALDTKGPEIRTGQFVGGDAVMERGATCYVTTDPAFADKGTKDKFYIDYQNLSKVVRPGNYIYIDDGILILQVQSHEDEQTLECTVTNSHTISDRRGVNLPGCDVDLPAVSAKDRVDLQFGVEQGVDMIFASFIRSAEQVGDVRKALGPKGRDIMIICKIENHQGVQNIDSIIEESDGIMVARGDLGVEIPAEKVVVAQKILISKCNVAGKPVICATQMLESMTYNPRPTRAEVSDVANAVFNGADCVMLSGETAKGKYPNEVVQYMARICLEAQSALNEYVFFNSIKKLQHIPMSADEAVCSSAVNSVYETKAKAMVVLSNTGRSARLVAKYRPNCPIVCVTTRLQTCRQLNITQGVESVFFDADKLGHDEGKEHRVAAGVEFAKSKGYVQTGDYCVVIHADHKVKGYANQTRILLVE
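0.1 nM LmPK, 0.5 mM PEP, 0.1 mM ADP; 50 mM imidazole pH 7.2, 7 mM MgCl2, 50 mM KCl; 1 h RT. Kinase-Glo luminescence readout, normalized to no-enzyme (full inhibition) and uninhibited wells.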
Starred values were filed as active, the others as inactive; ? = inconclusive; nt = no result shown; [ ] = remark or other dose. The entries come from a sample that favours hits as a whole. Unless noted, calls follow the shape of the dose curve; as a rule, active = well fitted curve in the direction sought with a large enough effect; inconclusive = small, poorly fitted or top-dose-only effect, or another doubt; inactive = no such curve, though single readings can be large; an effect the other way counts as inactive or inconclusive.

SMILES	TbPYK inhibitor	FBPA Giardia inh	Cycloheximide cs	Shiga toxin inh	Sm TGR block	LmPK inhibitor
Cc1nc(C)c(-c2csc(Nc3ccc(O)cc3C)n2)s1	3.2%	1.3%	0.7	-6.8	-18.2%	0.8%
Cc1ccc2nc3ccc(N4CCCC4)nn3c(=O)c2c1	-9.9%	-1.1%	34.9*	63.2	-12.0%	-3.9%
Cc1[nH]n(C)c(=O)c1C(=O)c1c(-c2ccccc2Cl)noc1C	-8.3%	-0.8%	-0.7	-8.9	44.7µM*	5.1%
CCOc1ccc(N2C(=O)CC(NCCNc3ccc([N+](=O)[O-])cn3)C2=O)cc1 (stereo unspecified)	-0.8%	-6.6%	-3.5	-1.7	7.08µM*	-1.8%
CCOC(=O)c1c(S(=O)(=O)N2CCCC(C(=O)NCc3cccc(OC)c3)C2)c(C)n(C)c1C (stereo unspecified)	1.2%	nt	nt	nt	-10.0%	nt
CCOC(=O)Cc1c(C)nc2cc(-c3ccc(Cl)cc3)[nH]n2c1=O	4.0%	2.3%	5.0	16.8	2.3%	-8.8%
CC[n+]1c(/C=C/c2cc([N+](=O)[O-])ccc2O)ccc2ccccc21	-14.5%	-17.8%	1.5	6.8	0.0%	-2.7%
CC12CCC(C/C1=N/NC(=O)Nc1ccccc1)C2(C)C (stereo unspecified)	6.0%	2.0%	9.5	19.7	-4.4%	5.1%
Cc1ccsc1C1NC(=O)c2ccccc2N1 (stereo unspecified)	-21.1%	-6.3%	22.8*	22.3	-13.4%	3.5%
CN1CCC(CNC(=O)Nc2csc3ccccc23)CC1	-1.1%	2.2%	24.9	36.2	-6.2%	4.1%
Clc1cccc(Nc2nc(-c3cccnc3)cs2)c1	-2.8%	-12.9%	40.3*	90.9*	3.4%[57.1 µM]	-0.1%
CCCN1CCC(=O)N([C@H](CSc2ccc(Br)cc2)c2ccccc2)CC1	0.2%	20.4%	34.8*	18.7	?	-0.5%
COCCN(Cc1nc(-c2ccc(-c3ccccc3)cc2)oc1C)C(C)C	7.1%	-2.4%	31.0*	38.2*	-1.6%	7.7%
CN1CCN(C(=O)c2ccc(-c3ccccc3)cc2)CC1	-4.5%	-4.2%	9.4	26.1	-6.9%	-3.2%
COc1ccc(-c2[nH]nc3nc(N4CCN(C(=O)c5ccoc5)CC4)cc(C(F)(F)F)c23)cc1	-2.8%	nt	nt	nt	nt	nt
O=C(CSc1nccn1-c1ccccc1)Nc1ccc2c(c1)OCO2	-4.7%	1.0%	70.1*	67.6*	-1.8%	1.0%
CC(=O)Nc1ccc(-c2cn3c(n2)SCC3)cc1	8.8%	-10.6%	32.0*	28.0	-2.5%	5.8%
COc1ccc2c(c1)C(=O)[C@H](OC(=O)NCCOc1ccccc1)[C@@H](c1ccc(OC)c(Br)c1)O2	nt	-0.4%	nt	nt	nt	nt
Cc1ccc2c(CN(C)Cc3ccccc3)cc(=O)oc2c1C	-2.6%	2.3%	43.6*	46.1*	-1.1%	2.7%
O=C(CSc1ncnc2nc[nH]c12)c1ccc([N+](=O)[O-])cc1	-5.5%	?	1.5	-1.9	-20.1%	1.3%
COC(=O)c1sc2nc(C)cc(C)c2c1N	-4.3%	-14.3%	8.9	31.3	0.0%	-4.6%
COCCN1CCn2c(nc3cc(NC(=O)c4ccc(OC)cc4)ccc32)C1	4.3%	-14.3%	7.0	13.7	15.8µM*	8.6%
Cn1c(-c2ccc(Cl)cc2)cnc1NCc1cc2c(cc1[N+](=O)[O-])OCO2	15.8%	-25.9%	-3.0	-9.7	-5.6%	-5.7%
Cc1cc(C(=O)N/N=C/c2cccc([N+](=O)[O-])c2)c(C)n1-c1ccccc1	-7.0%	-6.4%	43.0*	86.5*	-8.6%	-0.5%
Cc1cccc(OCC(=O)Nc2ncn[nH]2)c1C	-6.3%	-9.4%	11.3*	15.9	7.8%	-7.0%
SMILES	TbPYK inhibitor	FBPA Giardia inh	Cycloheximide cs	Shiga toxin inh	Sm TGR block	LmPK inhibitor
CC1CC1C(=O)Nc1nc(-c2ccc(Cl)s2)cs1 (stereo unspecified)	-0.6%	-4.1%	37.5*	130.5*	-0.9%	1.1%
O=C(N/N=C/c1ccc(F)cc1)c1ccc(OCc2ccccc2)cc1	24.0%	5.4%	-2.2	16.6	2.7%	-0.4%
N/C(Cc1cccc2ccccc12)=N\OC(=O)c1ccc(Br)o1	nt	-15.7%	18.4	46.6	44.7µM*	2.8%
OC[C@H]1O[C@@H](c2nc(-c3cccc4ccccc34)no2)[C@H](O)[C@@H]1O	-2.4%	nt	nt	nt	nt	nt
Cc1cc(NC(=O)CCc2ccc(-c3ccccc3)o2)no1	-2.2%	1.7%	8.4	-4.5	-67.5%	-7.9%
Cc1ccc(C(=O)c2ccccc2C(=O)O)c(O)c1	-6.9%	7.8%	-3.5	-12.8	0.0%	1.4%
COc1cc(OC)cc(C(=O)NCC(=O)Nc2ccc(-c3ccccc3)cc2)c1	-15.2%	14.4%	20.0*	62.7*	2.1%	-2.0%
Cc1n[nH]c(=S)n1-c1ccccc1	?	?	4.8	1.7	17.1%	3.1%
O=C(NC(=S)Nc1ccc(N2CCCCC2)cc1)c1ccc2c(c1)OCCO2	-3.4%	-0.5%	58.2*	97.7*	-22.0%	-1.9%
Cc1ccc(C(=O)Nc2nn(C)c3cccc(F)c23)cc1	-0.8%	2.9%	18.1*	28.6	-3.7%	-1.9%
O=S(=O)(Nc1ccc(-c2cn3c(n2)SCC3)cc1)c1cc(F)ccc1F	-1.5%	nt	nt	nt	nt	nt
COc1cc(C2/C(=C(\O)c3ccc4c(c3)CC(C)O4)C(=O)C(=O)N2CCCn2ccnc2)ccc1O (stereo unspecified)	-5.5%	7.9%	3.3	18.5	-32.7%	1.1%
CCOC(=O)N=Nc1c(O)n(C)c2ccccc12	-3.7%	-1.4%	9.9	25.6	2.9%	0.6%
COc1ccc(-c2ccc(CCC(=O)O)n2NC(N)=O)cc1	-7.1%	1.4%	3.0	8.5	44.7µM*	4.9%
CN(C)/C=N/c1ncn(-c2ncc(C(F)(F)F)cc2Cl)n1	2.4%	1.8%	19.8	50.2*	4.0%	-0.7%
Nc1nc(NCC2CCC(CNS(=O)(=O)c3cccc4ccccc34)CC2)nc2ccccc12 (stereo unspecified)	nt	-9.8%	-7.4	-14.8	nt	nt
O=C1CCC([N+](=O)[O-])C(c2ccccc2C(F)(F)F)N1 (stereo unspecified)	2.7%	12.1%	-0.8	-10.8	0.2%	4.6%
Oc1ccc(O)c(Cc2nc3ccccc3[nH]2)c1	2.0%	-28.6%	17.3	21.8	6.31µM*	-15.6%
Clc1ccc(CSc2ncnc3nc[nH]c23)cc1	2.7%	-4.2%	15.9	0.7	-20.5%	-1.0%
Cc1ccc(/C=C2\CCOC2=O)cc1	-1.5%	0.9%	11.9*	15.2	7.5%	-3.0%
CN(Cc1nccs1)C(=O)c1ccc2nc(Cc3ccccc3F)oc2c1	-2.2%	nt	-2.7	-12.9	3.7%	-4.9%
COc1cc(OC)c(C(=O)CCCCN2CCC3(CC2)NC(=O)NC3=O)cc1NS(=O)(=O)c1ccc(C(F)(F)F)cc1	nt	9.2%	nt	nt	nt	nt
COc1cccc(NC(=S)N/N=C2\CC3CCC2(C)C3(C)C)c1 (stereo unspecified)	-20.4%	7.4%	41.0*	78.0*	78.0%	-2.7%
